Source: PubChem BioAssay (NCI)
The panel holds about 83,000 compounds, 20% with a hit somewhere; the sample as a whole holds those more often.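 Cell lines were cultured in 96-well plates, exposed to a single compound concentration, and assessed for percent growth 48 hours later.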 The source made the active and inactive calls. Rule for the calls: active = growth percent below 10; inactive = the rest.

How the values were obtained:
Assay in all cases: NCI-60 one-dose screen, 48 h (100 = growth as untreated, 0 = no growth, -100 = all killed)
Conditions in all cases: 10 µM unless noted
NCI-H23 lung = test system: NCI-H23 lung
NCI-H226 lung = test system: NCI-H226 lung
NCI-H322M lung = test system: NCI-H322M lung
HOP-62 NSCLC = test system: HOP-62 NSCLC
NCI-H460 lung = test system: NCI-H460 lung
HOP-92 NSCLC = test system: HOP-92 NSCLC
NCI-H522 lung = test system: NCI-H522 lung
A549/ATCC NSCLC = test system: A549/ATCC NSCLC
786-0 renal = test system: 786-0 renal
COLO 205 colon = test system: COLO 205 colon
DU-145 prostate = test system: DU-145 prostate
K-562 leukemia = test system: K-562 leukemia
MALME-3M melanoma = test system: MALME-3M melanoma
MDA-MB-231 breast = test system: MDA-MB-231 breast
RXF 393 renal = test system: RXF 393 renal
SF-268 CNS = test system: SF-268 CNS
SF-295 CNS = test system: SF-295 CNS
SF-539 CNS = test system: SF-539 CNS
UACC-257 melanoma = test system: UACC-257 melanoma
M14 melanoma = test system: M14 melanoma

Measured: growth

CCOC(=O)Nc1ccc2c(c1)/C(=N\NC(=S)NC)c1ccccc1-2
active: RXF 393 renal 7.59%
inactive: NCI-H23 lung 93.8% | NCI-H226 lung 107% | NCI-H322M lung 92.3% | HOP-62 NSCLC 108% | NCI-H460 lung 65.1% | HOP-92 NSCLC 85.9% | NCI-H522 lung 68% | A549/ATCC NSCLC 55.7% | 786-0 renal 64.4% | COLO 205 colon 106% | DU-145 prostate 88.9% | K-562 leukemia 77.2% | MALME-3M melanoma 115% | MDA-MB-231 breast 65% | SF-268 CNS 101% | SF-295 CNS 46.8% | SF-539 CNS 71.4% | UACC-257 melanoma 107% | M14 melanoma 78.2%

COC(=O)[C@H](CC(C)C)NC(=O)NC(=O)NC(=O)CI
inactive: NCI-H23 lung 73.5% | NCI-H226 lung 98.5% | NCI-H322M lung 98.2% | HOP-62 NSCLC 92.8% | NCI-H460 lung 85.9% | A549/ATCC NSCLC 98.2% | DU-145 prostate 109% | MDA-MB-231 breast 33.4% | RXF 393 renal 64.1% | SF-268 CNS 85% | SF-295 CNS 88.8% | SF-539 CNS 77.2% | UACC-257 melanoma 98.2% | M14 melanoma 63.5%
active: HOP-92 NSCLC -60.6% | NCI-H522 lung -79.2% | 786-0 renal -73.5% | COLO 205 colon -31.4% | K-562 leukemia 2.16% | MALME-3M melanoma -57%

COc1ccc2c(c1)c(-c1noc(-c3cn(C)c4ncc(F)cc34)n1)cn2C
inactive: NCI-H23 lung 75.4% | NCI-H226 lung 108% | NCI-H322M lung 57% | HOP-62 NSCLC 55.7% | NCI-H460 lung 18.5% | HOP-92 NSCLC 69.9% | NCI-H522 lung 79% | A549/ATCC NSCLC 21.5% | 786-0 renal 50.8% | COLO 205 colon 88.3% | DU-145 prostate 82.4% | K-562 leukemia 84.7% | MALME-3M melanoma 77.5% | MDA-MB-231 breast 62.2% | RXF 393 renal 73.7% | SF-268 CNS 79.7% | SF-295 CNS 62.6% | SF-539 CNS 84.6% | UACC-257 melanoma 94.4% | M14 melanoma 91.9%

O=C(Nc1ccc(CN2CCOCC2)c(C(F)(F)F)c1)c1nc2ccc3[nH]ncc3c2c2c1CCCC2
inactive: NCI-H23 lung 93.2% | NCI-H226 lung 91.2% | NCI-H322M lung 102% | HOP-62 NSCLC 78.8% | NCI-H460 lung 90.1% | HOP-92 NSCLC 99.2% | NCI-H522 lung 87.3% | A549/ATCC NSCLC 63.3% | 786-0 renal 101% | COLO 205 colon 83.4% | DU-145 prostate 104% | K-562 leukemia 82.8% | MALME-3M melanoma 106% | MDA-MB-231 breast 95.9% | RXF 393 renal 99.7% | SF-268 CNS 103% | SF-295 CNS 97.7% | SF-539 CNS 99.1% | UACC-257 melanoma 88.9% | M14 melanoma 91.6%

CCn1cc(-c2[nH]c(=S)ncc2-c2ccc(Cl)cc2)c(-c2ccc(Br)cc2)n1
inactive: NCI-H23 lung 85.8% | NCI-H226 lung 94% | NCI-H322M lung 96.5% | HOP-62 NSCLC 61.6% | NCI-H460 lung 58.5% | HOP-92 NSCLC 104% | NCI-H522 lung 58.5% | A549/ATCC NSCLC 72.2% | 786-0 renal 101% | COLO 205 colon 94% | DU-145 prostate 100% | K-562 leukemia 120% | MALME-3M melanoma 108% | MDA-MB-231 breast 89.1% | RXF 393 renal 109% | SF-268 CNS 75.1% | SF-295 CNS 68.4% | SF-539 CNS 87.5% | UACC-257 melanoma 84.8% | M14 melanoma 66.7%

CC1(C)CC[C@]2(C(=O)O)CC[C@]3(C)C(=CC[C@@H]4[C@@]5(C)C/C(=C/c6cccnc6)[C@H](O)C(C)(C)[C@@H]5CC[C@]43C)[C@@H]2C1
active: NCI-H23 lung 6.1% [100 µM] | NCI-H226 lung -23% [100 µM] | NCI-H322M lung -17% [100 µM] | HOP-62 NSCLC -2.51% [100 µM] | NCI-H460 lung -16.7% [100 µM] | HOP-92 NSCLC -21.8% [100 µM] | NCI-H522 lung -8.98% [100 µM] | A549/ATCC NSCLC 5.82% [100 µM] | 786-0 renal 5.39% [100 µM] | COLO 205 colon -73% [100 µM] | DU-145 prostate 5.35% [100 µM] | K-562 leukemia 9.27% [100 µM] | MALME-3M melanoma -30.1% [100 µM] | MDA-MB-231 breast -24.3% [100 µM] | RXF 393 renal -37.4% [100 µM] | SF-295 CNS -7.25% [100 µM] | SF-539 CNS -26.8% [100 µM] | UACC-257 melanoma -8.97% [100 µM] | M14 melanoma 3.32% [100 µM]
inactive: SF-268 CNS 22.4% [100 µM]

O=C(N/N=C/c1c(Cl)cccc1Cl)c1cccc(Nc2ccnc(C(F)(F)F)c2)c1
inactive: NCI-H23 lung 89.7% | NCI-H226 lung 78.7% | NCI-H322M lung 108% | HOP-62 NSCLC 86.6% | NCI-H460 lung 82.1% | HOP-92 NSCLC 60.5% | NCI-H522 lung 87% | A549/ATCC NSCLC 107% | 786-0 renal 81.9% | COLO 205 colon 89.4% | DU-145 prostate 120% | K-562 leukemia 104% | MALME-3M melanoma 113% | MDA-MB-231 breast 76.8% | RXF 393 renal 111% | SF-268 CNS 125% | SF-295 CNS 90.3% | SF-539 CNS 92.9% | UACC-257 melanoma 102% | M14 melanoma 80.8%
